The list shows a part of the results. The true hit rate is not given.
Target: furin, P09958
Assay: furin cleavage Z-score vs untreated control; higher = more cleavage, active = 3.5 or more, inactive = 1 or less, 8 variable residues between constant flanks
Description: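 Multiplexed peptide-cDNA fusion cleavage assay. 8-mer variable peptides flanked by constant Cys-Ala (N-term) and Ala-Gly-Asn-Ala-Ser-Ala-Ser-Ala (C-term) and conjugated to a cDNA oligonucleotide were bead-immobilised via the N-terminus. They were treated with purified furin at a 1:10 enzyme:substrate ratio in 50 mM HEPES pH 7.5, 1 mM CaCl2, 100 mM NaCl for 7.5, 15 or 30 min. Released cDNA was counted by next-generation sequencing, and log counts versus no-furin controls were lowess-adjusted and converted to robust Z-scores.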

furin, P09958, sequence (P09958 whole entry): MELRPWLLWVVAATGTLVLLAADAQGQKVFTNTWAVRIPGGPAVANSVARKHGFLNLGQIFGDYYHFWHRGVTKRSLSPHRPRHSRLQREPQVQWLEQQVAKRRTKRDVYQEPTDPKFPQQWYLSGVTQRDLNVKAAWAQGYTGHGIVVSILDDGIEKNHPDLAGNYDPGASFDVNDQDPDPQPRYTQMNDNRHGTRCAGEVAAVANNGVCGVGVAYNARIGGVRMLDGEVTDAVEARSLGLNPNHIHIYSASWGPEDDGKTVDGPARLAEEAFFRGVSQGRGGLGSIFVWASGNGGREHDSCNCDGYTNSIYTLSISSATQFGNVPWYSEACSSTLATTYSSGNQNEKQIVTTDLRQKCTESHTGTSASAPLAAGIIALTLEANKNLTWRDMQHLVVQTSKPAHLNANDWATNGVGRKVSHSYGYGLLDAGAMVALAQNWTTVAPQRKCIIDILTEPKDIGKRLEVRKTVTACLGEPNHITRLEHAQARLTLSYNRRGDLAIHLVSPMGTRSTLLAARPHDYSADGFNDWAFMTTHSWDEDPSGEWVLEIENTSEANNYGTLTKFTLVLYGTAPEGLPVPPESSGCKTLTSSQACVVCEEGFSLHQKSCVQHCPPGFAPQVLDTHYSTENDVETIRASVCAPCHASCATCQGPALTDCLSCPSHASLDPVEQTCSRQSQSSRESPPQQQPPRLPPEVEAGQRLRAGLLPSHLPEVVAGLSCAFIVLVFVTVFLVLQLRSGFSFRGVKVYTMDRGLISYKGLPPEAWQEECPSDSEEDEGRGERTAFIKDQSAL

Sequence | furin cleavage Z-score (7.5 min) | furin cleavage Z-score (15 min) | furin cleavage Z-score (30 min)
CAMEECSDHLAGNASASA [HC1731] | -0.133 (inactive) | -1.7 (inactive) | 1.31
CAKCLIRLKPAGNASASA [HC965] | -0.996 (inactive) | 0.139 (inactive) | 0.507 (inactive)
CAPTGSGKSTAGNASASA [HC776] | -0.612 (inactive) | -0.784 (inactive) | 0.917 (inactive)
CATSGITGDNAGNASASA [HC1339] | 0.521 (inactive) | -1.94 (inactive) | -2.62 (inactive)
CASSFRFPRTAGNASASA [FS-196] | 0.00727 (inactive) | 0.495 (inactive) | 1.37
CAPTRRTKRTAGNASASA [FS-76] | 10.6 (active) | 10.9 (active) | 7.13 (active)
CAPSERTRRTAGNASASA [FS-1553] | 6.49 (active) | 7.9 (active) | 7.83 (active)
CAPSPVVVGTAGNASASA [HC416] | 0.116 (inactive) | 0.136 (inactive) | -0.669 (inactive)
CATLEVVTSTAGNASASA [HC2278] | 2.04 | -0.134 (inactive) | -0.107 (inactive)
CATSPRTKRTAGNASASA [FS-1576] | 10.8 (active) | 10.5 (active) | 8.67 (active)
CASSPRCKRTAGNASASA [FS-724] | 6.48 (active) | 5.33 (active) | 4.2 (active)
CAVVPCHRPSAGNASASA [HC2310] | 0.864 (inactive) | 0.937 (inactive) | 1.82
CADSLNTGWLAGNASASA [HC376] | -0.896 (inactive) | 0.0514 (inactive) | -1.36 (inactive)
CAAGLFYHHKAGNASASA [HC380] | -0.0785 (inactive) | -0.406 (inactive) | 0.464 (inactive)
CATTPCSESWAGNASASA [HC1892] | -1.68 (inactive) | -0.885 (inactive) | 0.194 (inactive)
CAKKKCDELAAGNASASA [HC859] | 0.206 (inactive) | -0.587 (inactive) | -1.61 (inactive)
CADAELIEANAGNASASA [HC1272] | 1.56 | 1.04 | 0.698 (inactive)
CAPVRRWRRVAGNASASA [FS-1247] | 9.64 (active) | 9.32 (active) | 6.63 (active)
CADVSRARRVAGNASASA [FS-1519] | 0.954 (inactive) | 1.02 | 1.74
CAPVRRRGDSAGNASASA [HC731] | -0.373 (inactive) | 0.103 (inactive) | -0.876 (inactive)
CAYLRRRRRVAGNASASA [FS-391] | 9.87 (active) | 10.2 (active) | 8.18 (active)
CAGLGRRRRVAGNASASA [FS-1127] | 6.73 (active) | 8.39 (active) | 7.41 (active)
CAGLDRLRRVAGNASASA [FS-1126] | 0.977 (inactive) | 1.09 | 1.81
